The values that follow come from ChEMBL document CHEMBL4808148, “HDAC6 screening dataset using tau-based substrate in an enzymatic assay yields selective inhibitors and activators” (2021).

This assay addresses T1, Protein deacetylase HDAC6 (Homo sapiens) (UniProt Q9UBN7).
T1 sequence (whole entry): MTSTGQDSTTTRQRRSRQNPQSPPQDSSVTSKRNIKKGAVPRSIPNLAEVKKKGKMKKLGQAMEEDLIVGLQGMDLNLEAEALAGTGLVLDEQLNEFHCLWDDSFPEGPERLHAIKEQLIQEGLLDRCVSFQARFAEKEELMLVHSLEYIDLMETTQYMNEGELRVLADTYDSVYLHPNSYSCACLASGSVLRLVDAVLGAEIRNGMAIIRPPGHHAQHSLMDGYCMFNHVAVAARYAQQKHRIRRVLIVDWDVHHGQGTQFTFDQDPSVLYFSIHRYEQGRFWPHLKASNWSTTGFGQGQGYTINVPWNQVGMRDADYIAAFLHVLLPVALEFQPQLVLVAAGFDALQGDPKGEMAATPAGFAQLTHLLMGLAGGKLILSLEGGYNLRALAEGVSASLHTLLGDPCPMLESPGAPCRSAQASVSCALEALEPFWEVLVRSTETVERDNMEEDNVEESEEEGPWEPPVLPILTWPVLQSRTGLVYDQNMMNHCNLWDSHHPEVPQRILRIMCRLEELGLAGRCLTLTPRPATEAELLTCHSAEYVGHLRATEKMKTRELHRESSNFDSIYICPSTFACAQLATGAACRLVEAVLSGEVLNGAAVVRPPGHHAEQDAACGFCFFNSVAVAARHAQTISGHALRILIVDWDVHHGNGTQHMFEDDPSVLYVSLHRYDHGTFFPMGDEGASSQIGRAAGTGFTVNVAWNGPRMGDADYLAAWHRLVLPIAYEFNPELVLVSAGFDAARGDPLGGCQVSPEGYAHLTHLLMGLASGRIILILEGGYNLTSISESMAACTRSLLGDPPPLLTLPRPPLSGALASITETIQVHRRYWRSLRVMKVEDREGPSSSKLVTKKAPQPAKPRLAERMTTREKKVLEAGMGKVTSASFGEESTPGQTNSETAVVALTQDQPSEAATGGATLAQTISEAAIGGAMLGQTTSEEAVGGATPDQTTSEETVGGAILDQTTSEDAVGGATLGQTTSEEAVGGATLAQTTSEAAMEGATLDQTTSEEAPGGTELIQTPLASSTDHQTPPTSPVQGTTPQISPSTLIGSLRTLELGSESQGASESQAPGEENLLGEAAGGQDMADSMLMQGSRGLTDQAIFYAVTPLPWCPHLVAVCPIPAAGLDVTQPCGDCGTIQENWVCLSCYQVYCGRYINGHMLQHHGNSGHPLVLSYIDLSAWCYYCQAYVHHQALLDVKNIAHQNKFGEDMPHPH
The conditions noted are these: at 10 µM.

Out of some 5,600 compounds screened, about 390 (7%) showed an effect of 50% or more. The sample holds strong results, similar compounds and a random draw of the others, so the mix is not that of the screen. Starred links: 1 amine or outer side, 2 acyl side, 3 side chain; linkers in the order of their positions; H or OH if unused. Positions of bridges follow the written chain, without caps; N, C: chain ends. Non-standard residues stand in square brackets, D forms with d. Residues, ends and D or L forms follow the SMILES beside them. *: point of attachment. pTerphenylCO(4''-OnC5H11) = CCCCCOc1ccc(-c2ccc(-c3ccc(C(=O)*)cc3)cc2)cc1; Orn(4R-OH,5R-OH) = O=C([C@H](C[C@@H](O)[C@@H](O)N[*:3])N[*:1])[*:2]; hTyr(3S-OH,4S-OH) = N[C@H](C(=O)O)[C@H](O)[C@@H](O)c1ccc(O)cc1; Pro(3S-OH,4S-Me) = C[C@H]1CN[C@H](C(=O)O)[C@H]1O; Hyp = O=C(O)[C@@H]1C[C@@H](O)CN1

Take `CCCCCOc1ccc(-c2ccc(-c3ccc(C(=O)N[C@H]4C[C@@H](O)[C@@H](O)NC(=O)[C@@H]5[C@@H](O)[C@@H](C)CN5C(=O)[C@H]([C@@H](C)O)NC(=O)[C@H]([C@H](O)[C@@H](O)c5ccc(O)cc5)NC(=O)[C@@H]5C[C@@H](O)CN5C(=O)[C@H]([C@@H](C)O)NC4=O)cc3)cc2)cc1` ({pTerphenylCO(4''-OnC5H11)}-[Orn(4R-OH,5R-OH)]T[Hyp][hTyr(3S-OH,4S-OH)]T[Pro(3S-OH,4S-Me)]; lactam 1-C): the inhibition – broadly, the relative decrease from the control value, in per cent – was 16.9%.
`O=C1C2CC=CCC2C(=O)N1SC(Cl)(Cl)Cl` (centres undefined): the inhibition was determined as 59.5%.
Take `COc1ccc(N2CCOCC2)c2sc(NC(=O)N3CCC(C)(O)CC3)nc12`: the inhibition was 2.18%.
As for `Cc1ccc(-n2nc(C(C)(C)C)cc2NC(=O)NCc2cc(F)ccc2Oc2ccc3c(cnn3CCO)c2)cc1`, the inhibition came out at 30.6%.
Turning to `O=C(Oc1ccccc1)c1ccccc1O`, the inhibition is 77.2%.
On to `O=C(O)c1ccccc1S`, for which the inhibition was determined as 17.6%.
Consider `CS(=O)(=O)c1ccc(-c2cn3ccccc3n2)cc1`, for which the inhibition was 99.6%.
For `CCOC(=O)c1ccccc1OC(N)=O`, the inhibition is 7.12%.
Regarding `O=C1C2CC3CC1CC(O)(C3)C2`, the inhibition is 26.7%.
As for `Cc1nc(-c2cccnc2)sc1C(=O)Nc1ccccc1-c1cn2c(CN3CCOCC3)csc2n1`, the figure is 11.9%.
As for `CCc1noc(C)c1-c1[nH]c2ccccc2c1C(O)CN(C)C` (centres undefined), the inhibition was 3.93%.
For the molecule `O=C1C[C@@H](c2ccc(O)cc2)Oc2cc(O)cc(O)c21`, the inhibition is 73.8%.
Consider `CCN(CC)CCOc1ccccc1C(=O)CCc1ccccc1`, for which the inhibition amounted to 2.33%.
For `CC(=O)NS(=O)(=O)c1ccc(NC(=O)c2ccccc2C(=O)O)cc1`, the inhibition was -8.72%.
On to `O=C1c2ccccc2CCC1CNCCc1ccc(O)cc1` (centres undefined), for which the inhibition was 4.32%.
Take `O=C(CNC(=O)c1ccc(Cl)cc1)NO`: the inhibition stood at 42.6%.
Regarding `CS(=O)(=O)c1ccc(-c2cnc(N)c(C(=O)Nc3ccccc3)n2)cc1`, the inhibition worked out at 6.2%.
Regarding `COc1cc(O)cc([C@@H]2CC(=O)c3c(O)cc(O[C@@H]4O[C@H](CO)[C@@H](O)[C@H](O)[C@H]4O[C@@H]4O[C@@H](C)[C@H](O)[C@@H](O)[C@H]4O)cc3O2)c1`, the inhibition worked out at 5.67%.
On to `Cc1cccc2c1CC[C@H](CN1CCC(c3c(Cl)cccc3Cl)CC1)C[C@@H]2O`, for which the inhibition was -4.44%.
The same measure for `CCOc1c2c(c(OCC)c3ccccc13)C(=O)N(c1ccc(CC(=O)NS(=O)(=O)c3ccccc3)cc1)C2`: 3.49%.
For the molecule `O=[N+]([O-])c1ccc(Cl)c([N+](=O)[O-])c1`, the inhibition is 15.2%.
As for `OC(CNc1ccccc1)Cn1c2ccc(Br)cc2c2cc(Br)ccc21` (centres undefined), the figure is -9.16%; as for `CC(CN(C)C)CN1c2ccccc2Sc2ccc(C#N)cc21` (centres undefined), 7.25%; as for `C[C@H](N)C(=O)N[C@@H](CCC(N)=O)C(=O)O` (H-Ala-Gln-OH), -3.39%.
On to `COc1cc(O)c(C(=O)c2ccccc2)cc1S(=O)(=O)O`, for which the inhibition is -4.32%.
With `Cc1cc(NC(=O)C(c2ccccc2)N2CCCc3ccccc32)no1` (centres undefined), the inhibition was 6.26%.
In the case of `Cc1cc(Nc2cc(C)c(C#N)c(N[C@@H](C)CCCC(C)(C)O)n2)n[nH]1`, the inhibition is 27.9%.
As to `O=C(OCCO)c1ccccc1O`, the inhibition is 5.24%.
`CC(=O)O[C@@H]1CC[C@@]2(C)[C@@H](CC[C@]3(C)[C@@H]2C(=O)C=C2[C@@H]4[C@@H](C)[C@H](C)CC[C@]4(C)CC[C@]23C)[C@@]1(C)C(=O)O`: the inhibition is -8.47%.
As for `CN1C(=O)N(c2ccc(C#N)c(C(F)(F)F)c2)C(=O)[C@]1(CO)c1ccccc1`, the figure is 40.5%.
Take `O=C1NC(=O)/C(=C\c2ccc(-c3ccc(F)cc3)o2)S1`: the inhibition is 60.3%.
Regarding `O=C(O[C@@H]1Cc2c(O)cc(O)cc2O[C@@H]1c1cc(O)c(O)c(O)c1)c1cc(O)c(O)c(O)c1`, the inhibition is 11.9%.
As for `Cc1cc2c(F)c(Oc3ncnn4cc(OC[C@@H](C)OC(=O)[C@H](C)N)c(C)c34)ccc2[nH]1`, the inhibition came out at 48.1%.
In the case of `CN(C)CCCSc1ccccc1NC(=O)/C=C/c1ccccc1`, the inhibition amounted to 97.2%.
For the molecule `COc1cc(-c2ccc(/N=N/c3ccc4c(S(=O)(=O)O)cc(S(=O)(=O)O)c(N)c4c3O)c(OC)c2)ccc1/N=N/c1ccc2c(S(=O)(=O)O)cc(S(=O)(=O)O)c(N)c2c1O`, the inhibition is 69.8%.
As to `Cc1ccnc2c1CCCC2C(N)=S` (centres undefined), the inhibition was -0.81%.
As for `Cc1cc(-c2cc(OC(=O)c3ccccc3)ccc2Cl)cc2nnc(Nc3ccc(OCCN4CCCC4)cc3)nc12`, the figure is -4.96%; as for `CN(C)c1ccc(C(=O)NCCCCCCC(=O)NO)cc1`, 102%; as for `Cc1oc(=O)oc1COC(=O)C1=C([C@H]2CCCO2)S[C@@H]2[C@@H]([C@@H](C)O)C(=O)N12`, 31.1%.
On to `COc1cc(C(=O)NCCCCCC(=O)O)cc(OC)c1OC`, for which the inhibition was determined as 0.73%.
As for `CN1c2c(oc(=O)n(-c3ccccn3)c2=O)-c2ccccc2S1(=O)=O`, the figure is 16.6%.
As to `COc1cc2c(Oc3ccc4[nH]c(C)cc4c3F)ccnc2cc1OCC1(N)CC1`, the inhibition was found to be 54.9%.
Regarding `Cc1ccc(C23CNCC2C3)cc1` (centres undefined), the inhibition amounted to -3.02%.
As to `O=C(O)c1ccccc1C(=O)Nc1ccc(-c2ccccc2)cc1`, the inhibition was found to be 68%.
Turning to `NS(=O)(=O)c1ccc2c(c1)C1C=CCC1C(c1ccc(Br)cc1)N2` (centres undefined), the inhibition amounted to 8.71%.
Consider `CC(=O)[C@]1(N)Cc2c(O)c3c(c(O)c2[C@@H](O[C@H]2C[C@H](O)[C@H](O)CO2)C1)C(=O)c1ccccc1C3=O`, for which the inhibition is 18.4%.
In the case of `FCc1ccc(OCCOc2ccc(Cl)cc2Cl)c(Cl)n1`, the inhibition came out at 61.7%.
The same measure for `[O-][n+]1ccccc1S`: 22.8%; for `CN(C)[C@@H]1CCc2[nH]c3ccc(NC(=O)c4ccc(F)cc4)cc3c2C1`: 6.78%.
